# According to PubChem BioAssay:
# The source made the active and inactive calls.
# Tests used:
# [1] = target: Albumin (Bos taurus) (UniProt P02769); assay: bovine serum albumin binders on microarray, profiling panel, artefact control for SMM control protein annotation, biochemical, small-molecule microarray, Alexa647 label, 635/667 nm fluorescence (AID 1118); conditions: BSA-A647 binding, fluorescence 635 nm, higher = more signal;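 note: score merges 667 nm emission intensity and signal-to-noise per printed compound spot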
# [2] = small-molecule microarray binders of probe aXIP, primary screen, biochemical, NeuroSMM set, 635/667 nm fluorescence (AID 1119); conditions: higher = more signal, called active from +8 up or from −8 down;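 note: probe is the protein aXip251-270 applied at 1 µg/mL to compound-printed slides; binding of probe to printed compounds measured as 667 nm fluorescence plus signal to noise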
# [3] = small-molecule binders of probe aNOTCH3, primary screen, biochemical, small-molecule microarray, 635/667 nm fluorescence (AID 1120); conditions: higher = more signal;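 note: probe is a biotin-tagged antibody raised against NOTCH3 rather than NOTCH3 protein; score merges spot fluorescence near 667 nm with spot signal to noise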
# [4] = small-molecule binders of probe aNOTCH2, primary screen, biochemical, small-molecule microarray, 635/667 nm fluorescence (AID 1121); conditions: higher = more signal;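 note: score merges feature fluorescence read at 667 nm with its signal to noise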
# [5] = target: Carbonic anhydrase 2 (Homo sapiens) (UniProt P00918); assay: CAII small-molecule binders, profiling panel, biochemical, small-molecule microarray, Alexa647-labelled CAII (AID 1122); conditions: CAII-A647 binding fluorescence, higher = more signal
# [6] = COS7 lysate on small-molecule microarray, probe aHis, 635 nm (AID 1123); conditions: COS7 cell lysate, fluorescence, higher = more signal;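 note: z-score combines 667nm fluorescence intensity with signal-to-noise per printed compound spot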
# [7] = compound binding in COS7 lysate, probe aLAP1, primary screen, cell lysate, small-molecule microarray (AID 1124); conditions: probe aLAP1, fluorescence, higher = more signal;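 note: lysate comes from COS7 cells expressing LAP1 and is applied at 0.3 µg/mL; score merges spot fluorescence near 667 nm with signal-to-noise over triplicate slides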
# [8] = tested on: Sam68 (KHDRBS1); assay: Sam68 small-molecule binders, primary screen, biochemical, small-molecule microarray, 635 nm fluorescence (AID 1125); conditions: small-molecule microarray binding, higher = more signal;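 note: score merges 667 nm channel intensity with signal to noise over triplicate slides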
# [9] = tested on: Chordin-like protein 2 (CHRDL2); assay: CHRDL2 small-molecule binders, primary screen, biochemical, small-molecule microarray, 635 nm fluorescence (AID 1126); conditions: small-molecule microarray binding, fluorescence 635 nm; higher = more signal;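 note: printed compound slides probed with Chrdl2 protein at 4 µg/mL for 1 h at 4 C; score merges 667 nm emission intensity with signal to noise over three replicate slides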
# [10] = target: Concanavalin-A (Canavalia ensiformis) (UniProt P02866); assay: ConA small-molecule binders, primary screen, artefact control for SMM control protein annotation, biochemical, small-molecule microarray, Alexa647 label, 635 nm (AID 1127); conditions: ConA-A647 binding fluorescence, higher = more signal;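 note: z combines 667 nm emission intensity with signal-to-noise across three replicate slides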
# [11] = anti-His antibody binders, primary screen, artefact control for SMM control protein annotation, biochemical, small-molecule microarray, 635 nm fluorescence (AID 1128); conditions: anti-His Alexa647 antibody binding, higher = more signal;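 note: score merges feature fluorescence with signal-to-noise for each printed compound spot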
# [12] = tested on: Human papillomavirus type 1a E7 protein (residues 1-88); assay: HPV1a E7 small-molecule binders, primary screen, biochemical, small-molecule microarray, residues 1-88, 635 nm (AID 1129); conditions: small-molecule microarray binding, fluorescence 635 nm; higher = more signal
# [13] = target: Focal adhesion kinase 1 (Homo sapiens) (UniProt Q05397); assay: small-molecule microarray binders of FAK, primary screen, biochemical, 635/667 nm fluorescence, BSA, DTT (AID 1130); conditions: PTK2 binding, 635 nm fluorescence, higher = more signal;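 note: composite of spot emission at 667 nm and signal to noise over triplicate slides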
# [14] = tested on: Fibrinogen (Alexa647-labelled); assay: fibrinogen binders on compound microarrays, profiling panel, artefact control for SMM control-protein annotation, biochemical, small-molecule microarray, 635/667 nm fluorescence (AID 1131); conditions: fibrinogen-A647 binding fluorescence, higher = more signal;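 note: z-score merges 667 nm fluorescence with per-spot signal-to-noise over triplicate slides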
# [15] = target: Follistatin (Homo sapiens) (UniProt P19883); assay: follistatin binders on small-molecule microarrays, primary screen, biochemical, small-molecule microarray, 635/667 nm fluorescence (AID 1132); conditions: FST binding, 635 nm fluorescence, higher = more signal
# [16] = target: Fibroblast growth factor 2 (Homo sapiens) (UniProt P09038); assay: FGF2 binders on small-molecule microarrays, primary screen, biochemical, small-molecule microarray, 635/667 nm fluorescence (AID 1133); conditions: small-molecule microarray binding, FGF2, fluorescence 635/667; higher = more signal
# [17] = mitochondrial membrane potential change in A549 cells, profiling panel, cell-based, JC-1 fluorescence, basal, 24 h, 100 nL (AID 1138); conditions: higher = more signal;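 note: A549 lung adenocarcinoma cells under basal conditions with no added stimulus; test concentration not given here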
# [18] = tested on: Lefty1; assay: Lefty1 binders on small-molecule microarrays, primary screen, biochemical, small-molecule microarray, 635/667 nm fluorescence (AID 1139); conditions: small-molecule microarray binding, fluorescence 635/667; higher = more signal
# [19] = tested on: wheat germ agglutinin (Triticum aestivum), Alexa647-labelled; assay: wheat germ agglutinin binders on compound microarrays, profiling panel, artefact control for SMM control-protein annotation, biochemical, small-molecule microarray, 635/667 nm fluorescence (AID 1140); conditions: WGA-A647 binding, 635 nm fluorescence, higher = more signal;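 note: score merges 667 nm feature emission with signal to noise over triplicate slides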
# [20] = target: Luciferin 4-monooxygenase (Photinus pyralis) (UniProt P08659); assay: firefly luciferase enzyme inhibitors, primary screen, biochemical, luminescence, purified enzyme, 2006 set (AID 1141); conditions: SteadyGlo luminescence, 30 min, higher = more signal, called active from +8 up or from −8 down;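 note: cell-free assay with purified firefly luciferase at 100 ng per well in PBS; test concentration not given here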
# Luciferin 4-monooxygenase (Photinus pyralis), sequence (P08659 whole entry, looked up): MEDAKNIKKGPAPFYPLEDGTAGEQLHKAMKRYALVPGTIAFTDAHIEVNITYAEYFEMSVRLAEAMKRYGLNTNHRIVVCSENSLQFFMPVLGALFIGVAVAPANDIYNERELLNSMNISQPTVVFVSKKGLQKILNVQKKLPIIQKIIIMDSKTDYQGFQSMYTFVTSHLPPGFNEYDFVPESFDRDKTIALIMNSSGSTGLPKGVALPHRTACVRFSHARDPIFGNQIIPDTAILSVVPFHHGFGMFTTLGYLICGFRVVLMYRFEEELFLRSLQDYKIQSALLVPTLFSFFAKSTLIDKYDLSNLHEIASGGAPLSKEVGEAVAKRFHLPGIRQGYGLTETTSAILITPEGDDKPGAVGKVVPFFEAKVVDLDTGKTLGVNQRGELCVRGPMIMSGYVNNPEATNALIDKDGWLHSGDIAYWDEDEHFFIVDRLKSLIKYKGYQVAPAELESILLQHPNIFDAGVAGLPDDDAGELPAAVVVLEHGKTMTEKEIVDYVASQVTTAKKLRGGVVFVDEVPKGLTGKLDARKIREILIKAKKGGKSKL
# Albumin (Bos taurus), sequence (P02769 whole entry, looked up): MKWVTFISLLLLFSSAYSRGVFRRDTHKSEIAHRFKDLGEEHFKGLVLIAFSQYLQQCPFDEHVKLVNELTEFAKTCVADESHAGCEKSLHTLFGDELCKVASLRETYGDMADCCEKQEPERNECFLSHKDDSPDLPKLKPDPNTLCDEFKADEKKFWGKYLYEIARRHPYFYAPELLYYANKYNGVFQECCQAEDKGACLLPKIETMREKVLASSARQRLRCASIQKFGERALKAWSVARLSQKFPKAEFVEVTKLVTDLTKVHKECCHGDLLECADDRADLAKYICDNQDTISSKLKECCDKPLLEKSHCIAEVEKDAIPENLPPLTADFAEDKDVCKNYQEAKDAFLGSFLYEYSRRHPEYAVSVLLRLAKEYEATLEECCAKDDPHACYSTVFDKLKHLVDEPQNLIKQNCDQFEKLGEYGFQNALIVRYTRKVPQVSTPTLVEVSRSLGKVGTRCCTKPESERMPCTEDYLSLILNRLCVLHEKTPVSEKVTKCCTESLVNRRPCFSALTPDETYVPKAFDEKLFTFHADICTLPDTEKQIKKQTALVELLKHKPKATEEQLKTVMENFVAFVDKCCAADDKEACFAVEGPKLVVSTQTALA
# Follistatin (Homo sapiens), sequence (P19883 whole entry, looked up): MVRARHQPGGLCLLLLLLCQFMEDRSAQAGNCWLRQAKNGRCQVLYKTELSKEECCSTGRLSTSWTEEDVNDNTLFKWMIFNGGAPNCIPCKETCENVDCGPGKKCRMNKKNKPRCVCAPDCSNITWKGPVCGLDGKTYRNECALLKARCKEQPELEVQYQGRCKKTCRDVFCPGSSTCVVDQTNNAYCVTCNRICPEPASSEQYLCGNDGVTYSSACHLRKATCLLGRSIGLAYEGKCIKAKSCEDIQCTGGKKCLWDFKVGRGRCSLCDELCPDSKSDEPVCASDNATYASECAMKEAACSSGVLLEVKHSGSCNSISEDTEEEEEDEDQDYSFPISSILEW
# Fibroblast growth factor 2 (Homo sapiens), sequence (P09038 whole entry, looked up): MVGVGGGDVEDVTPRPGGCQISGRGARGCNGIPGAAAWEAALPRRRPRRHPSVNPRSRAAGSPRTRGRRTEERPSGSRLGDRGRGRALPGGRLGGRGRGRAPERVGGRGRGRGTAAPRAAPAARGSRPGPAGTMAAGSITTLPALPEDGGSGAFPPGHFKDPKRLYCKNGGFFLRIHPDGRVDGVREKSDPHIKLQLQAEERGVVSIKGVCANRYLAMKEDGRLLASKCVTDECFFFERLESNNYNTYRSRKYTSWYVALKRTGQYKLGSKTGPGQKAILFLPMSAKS
# Concanavalin-A (Canavalia ensiformis), sequence (P02866 whole entry, looked up): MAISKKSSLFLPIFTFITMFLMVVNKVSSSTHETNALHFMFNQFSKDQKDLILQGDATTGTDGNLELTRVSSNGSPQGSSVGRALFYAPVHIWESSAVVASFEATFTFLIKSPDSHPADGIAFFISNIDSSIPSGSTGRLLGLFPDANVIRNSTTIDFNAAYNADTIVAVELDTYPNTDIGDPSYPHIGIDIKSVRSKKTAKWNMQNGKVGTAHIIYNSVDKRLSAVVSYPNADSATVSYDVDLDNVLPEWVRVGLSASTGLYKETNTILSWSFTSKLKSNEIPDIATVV
# Focal adhesion kinase 1 (Homo sapiens), sequence (Q05397 whole entry, looked up): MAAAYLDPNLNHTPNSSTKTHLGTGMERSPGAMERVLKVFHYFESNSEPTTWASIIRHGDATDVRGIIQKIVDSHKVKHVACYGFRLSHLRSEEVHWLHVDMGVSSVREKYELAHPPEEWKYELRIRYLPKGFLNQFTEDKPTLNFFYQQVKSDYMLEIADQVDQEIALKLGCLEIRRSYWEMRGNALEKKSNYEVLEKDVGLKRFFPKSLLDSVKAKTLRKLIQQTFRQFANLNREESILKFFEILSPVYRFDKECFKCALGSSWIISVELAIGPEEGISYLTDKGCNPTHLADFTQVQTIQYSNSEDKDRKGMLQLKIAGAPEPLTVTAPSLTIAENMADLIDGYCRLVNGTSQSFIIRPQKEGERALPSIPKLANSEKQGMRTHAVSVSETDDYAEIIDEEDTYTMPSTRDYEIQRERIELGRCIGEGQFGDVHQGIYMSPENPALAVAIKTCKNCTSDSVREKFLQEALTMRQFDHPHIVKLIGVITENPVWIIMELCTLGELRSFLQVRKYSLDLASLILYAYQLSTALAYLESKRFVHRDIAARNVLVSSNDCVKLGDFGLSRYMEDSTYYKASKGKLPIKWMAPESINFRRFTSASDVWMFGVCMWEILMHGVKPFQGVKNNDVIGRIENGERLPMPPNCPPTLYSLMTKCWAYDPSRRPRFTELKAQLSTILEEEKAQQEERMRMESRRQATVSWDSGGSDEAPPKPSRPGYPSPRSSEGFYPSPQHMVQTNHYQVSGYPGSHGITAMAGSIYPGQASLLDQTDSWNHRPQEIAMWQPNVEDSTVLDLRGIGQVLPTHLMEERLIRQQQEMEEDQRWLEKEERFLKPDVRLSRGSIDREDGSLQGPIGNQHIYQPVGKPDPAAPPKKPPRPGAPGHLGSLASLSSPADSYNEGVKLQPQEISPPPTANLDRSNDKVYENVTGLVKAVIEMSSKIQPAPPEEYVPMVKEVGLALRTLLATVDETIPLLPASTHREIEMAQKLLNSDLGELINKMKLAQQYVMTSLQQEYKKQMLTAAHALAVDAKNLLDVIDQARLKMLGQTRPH
Structure (SMILES),composite z-score [1],composite Z-score [2],composite z-score [3],composite z-score [4],composite z-score [5],composite z-score [6],composite z-score [7],composite z-score [8],composite z-score [9],composite z-score [10],composite z-score [11],composite z-score [12],composite z-score [13],composite z-score [14],composite z-score [15],composite z-score [16],z-score [17],composite z-score [18],composite z-score [19],z-score [20]
CCCNC(=O)OC[C@H]1O[C@H](CCON=C2C[C@@H](O)[C@@H](O)[C@@H]3[C@@H]4C(=O)N(CC)C(=O)[C@@H]4CC[C@@H]23)C=C[C@@H]1Oc1ccc(OC)cc1,0.148,-0.477 (inactive),0.217,-0.136,0.575,0.572,0.73,1.32,0.929,0.728,1.44,0.94,0.158,0.946,1.14,0.622,-0.517,1.3,0.697,0.321 (inactive)
CCN1C(=O)[C@H]2[C@H]3[C@H](O)[C@H](O)CC(=NNC(=O)OCc4ccccc4)[C@@H]3CC[C@H]2C1=O,0.489,-0.45 (inactive),-0.0647,-0.14,-0.289,0.917,-0.314,-0.327,-0.0079,0.145,0.545,-0.513,-0.116,0.315,0.0633,-0.0789,0.207,0.066,0.128,0.248 (inactive)
CO[C@H]1COC(=O)[C@H](C)COC(=O)[C@@H](OCc2ccccc2)C=C[C@@H]1C,0.0996,0.976 (inactive),-0.141,-0.12,-0.342,-0.051,-0.181,0.207,0.225,0.233,-0.49,-1.09,-0.317,-0.534,0.139,0.496,0.877,0.613,-0.49,-1.56 (inactive)
CON=C(C)CCN1CCCc2nc(C)c(C)cc21,-0.353,0.599 (inactive),0.0496,-0.0769,0.438,1.42,0.234,1.1,0.637,0.374,1.15,0.476,-0.0211,0.613,0.632,0.653,1.45,1.05,0.201,0.267 (inactive)
CC(CCN1CCCc2nc(C)c(C)cc21)=NO[C@@H](C)c1cn([C@H](CO)Cc2ccccc2)nn1,-0.139,0.344 (inactive),0.184,-0.0282,0.074,0.531,-0.0771,0.477,0.801,0.497,0.14,0.0974,0.338,0.279,0.764,0.957,-0.088,0.671,0.152,-0.224 (inactive)
O=C(NN=C1C[C@@H](O)[C@@H](O)[C@@H]2[C@@H]3C(=O)N(c4ccc(F)cc4F)C(=O)[C@@H]3CC[C@H]12)OCc1ccccc1,0.87,-0.525 (inactive),0.11,-0.0958,0.477,0.98,-0.27,0.959,0.161,0.411,0.746,0.76,0.0097,0.501,0.28,0.0684,-0.63,0.331,0.114,0.934 (inactive)
CCN1C(=O)[C@H]2[C@@H]3C(=CC[C@H]2C1=O)C(=O)[C@H]1O[C@H]1[C@H]3O,-0.458,-0.192 (inactive),-0.0258,-0.0531,-0.156,0.141,0.426,0.657,1.21,0.725,1.21,0.491,-0.204,0.185,1.21,1.42,-0.923,1.39,0.207,-0.415 (inactive)
CCOC(=O)CCN1C(=O)[C@H]2[C@H]3[C@H](O)[C@H](O)CC(=O)[C@@H]3CC[C@H]2C1=O,0.206,-0.778 (inactive),-0.0448,-0.12,0.494,0.696,-0.732,0.81,0.514,0.729,0.591,0.843,-0.0508,0.532,0.64,1.28,-0.466,1.38,0.157,0.426 (inactive)
COc1cccc([C@H]2Oc3ccc(OC)cc3C(=NOCC[C@@H]3C=C[C@H](OC(C)=O)[C@@H](COC(C)=O)O3)[C@@H]2O)c1,0.869,0.551 (inactive),0.0293,-0.213,0.36,0.788,0.687,0.785,0.503,0.794,-0.972,0.562,0.292,0.967,0.37,0.462,-0.806,0.329,0.274,1.14 (inactive)
CON(C)C(=O)c1nnc2c(n1)[nH]c1ccccc12,0.795,0.0617 (inactive),-0.0765,-0.167,0.464,0.128,1.02,0.129,0.493,0.293,0.459,0.607,0.137,0.471,0.545,0.635,-0.448,0.596,0.816,-2.33 (inactive)
CC(C)=NOC[C@@H](O)[C@H]1O[C@@H]2OC(C)(C)O[C@@H]2[C@H]1O,0.255,0.559 (inactive),-0.349,-0.273,-0.0402,1.85,0.116,0.968,0.537,0.929,-0.0333,0.491,0.17,0.0104,0.464,0.57,0.225,0.507,0.0212,-0.394 (inactive)
